Screens from PubChem BioAssay.
Hits are enriched below; roughly 5.3% of the tested compounds scored in any of these assays.
BAZ2B block: qHTS Assay for Inhibitors of BAZ2B; hit rate 4.4% among 360,000; AID 504333, 2011; Bromodomain adjacent to zinc finger domain protein 2B (Homo sapiens), Q9UIF8; AlphaScreen BAZ2B-H3K14Ac peptide displacement; Potency, µM (top dose mostly 114 µM), without a hit: at the highest dose activity change, negative = inhibition, actives largely listed as inhibitors; note: potency is the fitted concentration of half-maximal effect; % is set by controls: 0 for no effect and ±100 for the full control effect; nearly all actives have a fitted effect of over 60% in size
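AlphaScreen displacement: compounds (up to 110uM) incubated 30 min at room temperature with a preformed 50 nM BAZ2B/50 nM biotinylated H3K14Ac peptide complex in PBS pH 7.4 with Tween-20. Donor and acceptor beads at 10 ug/mL final added, 20 min light-protected before reading.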
HP1b binding inh: HTS for Inhibitors of HP1-beta Chromodomain Interactions with Methylated Histone Tails. Chromobox protein homolog 1 (Homo sapiens), P83916. AlphaScreen HP1-beta / biotin-H3K9me3 peptide binding. Potency, µM (doses to about 114 µM), without a hit: at the top dose activity change, negative = inhibition, usual class: inhibitors. hit rate 0.56% among 390,000. AID 540317, 2011; note: potency is the fitted concentration of half-maximal effect; nearly all actives have a fitted effect of over 70% in size
Target sequence (P83916 whole entry, looked up): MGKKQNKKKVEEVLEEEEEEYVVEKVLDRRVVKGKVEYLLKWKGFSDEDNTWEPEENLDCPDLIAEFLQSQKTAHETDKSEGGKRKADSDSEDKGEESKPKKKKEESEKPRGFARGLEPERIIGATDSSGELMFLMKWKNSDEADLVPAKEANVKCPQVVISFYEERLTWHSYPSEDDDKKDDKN
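AlphaScreen: HP1-beta (50 nM) preformed 30 min with biotin-H3(1-18)K9me3 peptide (50 nM) in PBS pH 7.4, 0.01% Tween-20. Compound added for 30 min at RT, then streptavidin donor/nickel chelate acceptor beads (10 ug/mL) for 30 min.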
TDP1 block: qHTS Assay for Inhibitors of Tyrosyl-DNA Phosphodiesterase (TDP1) | AID 485290, 2010 | Potency, µM (top dose mostly 130 µM), without a hit: at the top dose activity change, negative = inhibition, actives largely listed as inhibitors | recombinant TDP1, AlphaScreen DNA substrate cleavage | hit rate 0.28% among 350,000; note: potency is the fitted concentration of half-maximal effect; % is set by controls: 0 for no effect and ±100 for the full control effect; nearly all actives have a fitted effect of over 40% in size
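E. coli-derived human Tdp1, 1 nM final. Cpd preinc 15 min RT; substrate 15 nM final, 5 min RT; AS bead mix 10 ug/ml final, 10 min RT. Signal loss = tyrosine-FITC cleavage. No-enzyme wells = max signal.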
CtBP-E1A blk: qHTS Assay for Inhibitors of the CtBP/E1A Interaction; CtBP / adenovirus E1A interaction (AlphaScreen); AlphaScreen GST-E1A/His-CtBP binding, 1536-well; stronger effect = lower value; activity change, % (no concentration beside the values); hit rate 0.49% among 340,000; in the data active = activity change below about -65%; inconclusive = mostly about -30% to -63%; note: % is set by controls: 0 for no effect and ±100 for the full control effect
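GST-E1A and His-tagged CtBP (125 nM each as 5X stock) were preincubated with pin-transferred compound for 2 h at 37 °C in the dark, then glutathione donor and nickel acceptor beads were added for 1 h before AlphaScreen reading.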
JMJD2A Tudor inh: qHTS Assay for Inhibitors of JMJD2A-Tudor Domain; Lysine-specific demethylase 4A (Homo sapiens), O75164; AlphaScreen JMJD2A-Tudor / H3K4me3 peptide binding; Potency, µM (titrated, usually from 114 µM), for inactives: top-dose activity change, negative = inhibition, most hits filed as inhibitors; hit rate 4.4% among 390,000; note: potency is the fitted concentration of half-maximal effect; % is set by controls: 0 for no effect and ±100 for the full control effect; nearly all actives have a fitted effect of over 50% in size
Six1-Eya2 inh: qHTS Assay for Inhibitors of the Six1/Eya2 Interaction. AID 651725, 2012. AlphaScreen GST-Six1/His-Eya2 binding, biochemical; stronger effect = lower value. activity change, % (test concentration not listed). hit rate 0.56% among 360,000; in the data active = activity change below about -65%; inconclusive = mostly about -30% to -63%; note: % is set by controls: 0 for no effect and ±100 for the full control effect
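AlphaScreen with GST-Six1 and His-Eya2 (5X mix: 250 nM and 500 nM), glutathione donor and nickel acceptor beads; buffer 50 mM Tris pH 8.0, 300 mM NaCl, 1 mM TCEP; 1 h at 37 C in the dark.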
* marks the source's active call; other numbers are inactive results; ? = inconclusive; . = no result given; [ ] = remark or other dose. Unless noted, calls come from the whole dose curve; as a rule, active = well fitted inhibition curve with a large enough effect; inconclusive = small, poorly fitted or top-dose-only effect; inactive = no such curve, though single readings can be large or run the other way.

SMILES	BAZ2B block	HP1b binding inh	TDP1 block	CtBP-E1A blk	JMJD2A Tudor inh	Six1-Eya2 inh
CCN(CC)CCCN(C(=O)c1cccc(C)c1)c1nc(-c2ccc(OC)cc2)cs1	?	-8.8%	.	.	?	-20.7
O=[S+]([O-])(c1c(F)cccc1F)N1CCN([S+](=O)([O-])c2c(F)c(F)c(F)c(F)c2F)CC1	.	.	.	.	-7.5%	.
CCOCc1cc(CN2CCN(c3cccc(C(F)(F)F)c3)CC2)c(O)c2ncccc12	28.2µM*	20.7%	12.7%	.	56.2µM*	.
Cc1cccc(C)c1NC(=O)N1C(C(=O)O)CSC1C(=O)O (stereo unspecified)	?	-6.0%	.	0.0	17.8µM*	5.9
COc1ccc(N2CCN(CCCNC(=O)c3ccc(CS(=O)(=O)c4ccc(Cl)cc4)o3)CC2)cc1	28.2µM*	22.3%	6.4%	.	14.4%	-13.8
Cc1cccc(NC(=O)C(C)OC(=O)c2ccccc2NS(=O)(=O)c2cc(C)c(C)c([N+](=O)[O-])c2)c1 (stereo unspecified)	-11.2%	13.1%	5.4%	-6.2	-25.7%	-12.9
CCOC(=O)c1ccc(NC(=O)CCc2c(C)nc3nc[nH]n3c2=O)cc1	56.2µM*	27.6%	1.2%	.	-10.4%	.
CCc1ccc(-c2nc3c(c(SCc4ccc(F)cc4)n2)Cc2c(CO)cnc(C)c2O3)cc1	-22.2%	7.4%	2.6%	.	-16.8%	.
Cc1nc(C(F)(F)F)c(C(=O)N/N=C(\N)c2ccccn2)s1	10µM*	14.4%	5.0%	-92.1*	79.4µM*	-76.8*
CCC12CC3CC(C1)CC(C(=O)Nc1nn[nH]n1)(C3)C2	?	1.7%	2.1%	-1.7	25.1µM*	-4.6
CCc1ccccc1NC(=O)Cn1ccn(Cc2ccccc2)c(=O)c1=O	-23.3%	-16.9%	0.0%	.	-32.6%	.
Oc1ccc2ccccc2c1C=Nc1ccc(Cl)cn1	-9.5%	-19.7%	-3.1%	4.3	25.1µM*	-7.3
O=C(Cn1cnc2ccccc21)c1ccccc1	-37.0%	59.4%	.	8.1	-4.8%	0.7
FC(F)(F)c1cccc(Nc2c3c(nc4ccc(Cl)cc24)CCC3)c1	.	45.9%	2.3%	.	-1.0%	.
CCCCCCCCN[C@@H](C)[C@H](O)c1ccc(SC(C)C)cc1	.	.	7.7%[21 µM]	.	.	.
O=C(CN1C(=O)COc2ccccc21)NCCCN1CCOCC1	3.7%	-4.8%	0.0%	-1.9	-4.9%	62.3
NCCCC[C@@H]1NC(=O)[C@H](CCC(=O)O)NC(=O)c2cc([N+](=O)[O-])cc(I)c2SC[C@@H](C(=O)NCC(N)=O)NC1=O	?	23.8%	-6.6%	5.1	22.4µM*	9.8
COc1ccc(OC)c(NC(=O)CSc2ncc3c(n2)-c2ccccc2N(C)S3(=O)=O)c1	?	?	7.9%	.	-27.9%	.
CCOC(=O)c1c(C)oc2ncnc(N3CCN(c4cccc(Cl)c4)CC3)c12	-32.8%	36.7%	6.4%	.	-9.3%	.
CCN(CC)CCOC(=O)c1ccc(Nc2c3c(nc4ccccc24)CCC3)cc1	.	32.6%	4.7%	.	-30.0%	.
Cc1ccc(CSc2nc3c(c(=O)[nH]2)C(c2cccc(F)c2F)CC(=O)N3)cc1 (stereo unspecified)	-13.2%	37.3%	2.6%	.	-11.6%	.
Cc1cccc(NC(=O)CSC2=NN3CCCC(=O)N=C3S2)c1C	50.1µM*	2.2%	.	-0.4	?	-14.4
CCOC(=O)CCN1C(=O)[C@H]2[C@H]3[C@H](O)[C@H](O)C/C(=N/NC(=O)OCC)[C@@H]3CC[C@@H]2C1=O	.	.	7.9%[21 µM]	.	.	.
C=CCn1c(COc2ccccc2)nnc1SCC(=O)Nc1ccc2c(c1)OCCO2	-27.5%	9.3%	6.0%	-5.5	-13.2%	6.6
Cc1ccc(Cn2c(CCNc3nc(-c4ccc(Cl)c([N+](=O)[O-])c4)cs3)nc3cc(C(=O)NCCCO)ccc32)cc1	.	2.1%	.	-7.9	35.5µM*	-7.1
SMILES	BAZ2B block	HP1b binding inh	TDP1 block	CtBP-E1A blk	JMJD2A Tudor inh	Six1-Eya2 inh
c1ccc(COc2ccc(OCCCNC3CCCC3)cc2)cc1	44.7µM*	-53.6%	4.9%	-2.2	5.01µM*	-15.8
Nc1ccccc1C(=O)/C=C/c1ccccc1	.	.	7.5%	.	.	.
Clc1ccc(N=c2ssnc2Cl)cc1	39.8µM*	?	14.0%[56.1 µM]	15.2	50.1µM*	6.7
COc1ccc(N=C2SCC(=O)N2C)cc1	.	.	.	-0.1	.	5.0
Cn1c(SCC(=O)Nc2ccc3nc(SCC(=O)N4CCCC4)sc3c2)nnc1-c1ccccc1	56.2µM*	17.2%	50.1µM*	-11.1	?	-1.6
COc1cccc(NC(=O)C(=O)NCCCn2ccnc2)c1	79.4µM*	1.2%	0.0%	0.0	-22.7%	-3.3
O=C(NN1CCOCC1)c1cccc2ccccc12	-4.4%	1.6%	1.9%	3.2	50.1µM*	-1.1
COc1ccccc1-c1sc2ccccc2c1-c1ccc(OCCN2CCOCC2)cc1	.	-17.6%	5.6%[56.1 µM]	-26.2	50.1µM*	?
COc1ccc(CN2CCN(S(=O)(=O)c3ccccc3)CC2)c(OC)c1OC	.	?	.	-1.6	22.4µM*	2.5
Cc1cccc(NC(=O)c2sc3nc(N4CCOCC4)c4c(c3c2N)CC(C)(C)OC4)c1	-3.4%	32.3%	0.0%	.	-12.7%	.
C#CCOCCOCCOCCNc1nc(N2CCN(C(=O)[C@H](CCC(=O)O)n3cc(C(N)CC(C)C)nn3)CC2)nc(N2CCN(C(=O)[C@H](Cc3ccc(O)cc3)n3cc(C(N)[C@H](C)CC)nn3)CC2)n1 (stereo partly specified)	31.6µM*	.	2.6%	.	.	.
Cc1ccccc1OCc1nnc(SCc2cc(=O)c3cc(F)ccc3[nH]2)n1C	5.0%	23.8%[57 µM]	0.0%	.	-8.8%	.
COC(=O)c1ccccc1NC(=O)Cn1c(=O)n(CCCC(=O)NCc2ccccc2Cl)c(=O)c2ccccc21	-1.6%	28.6%	2.5%	.	1.4%	.
O=C(Nc1ccc(N2CCCC2)c(Cl)c1)c1ccc([N+](=O)[O-])o1	17.8µM*	?	7.9%	-22.0	44.7µM*	-18.9
COc1ccc2sc(N(CCCN(C)C)C(=O)c3ccc(S(=O)(=O)N4CCCC4)cc3)nc2c1	-14.6%	11.3%	1.7%	-13.2	-23.4%	4.9
CCOc1cc(/C=N/Nc2nn3cnnc3c3ccccc23)ccc1O	-16.0%	16.6%	1.2%	-66.7*	-11.3%	-88.0*
